PubChem BioAssay AID493208 (National Center for Advancing Translational Sciences (NCATS), 2011)
About 340 (0.77%) of roughly 44,000 compounds were called active. Inconclusive results (about 5%) are left out. The entries come from a sample that favours actives as a whole. A number with no mark means an inactive call. Calls follow the shape of the dose curve; as a rule, active = well fitted inhibition curve with a large enough effect; inconclusive = small, poorly fitted or top-dose-only effect; inactive = flat fitted curve, though single readings scatter.
Potency is read from the fitted curve at half-maximal effect.

Assay: Acumen qHTS Assay for Inhibitors of the mTORC1 Signaling Pathway in MEF (Tsc2-/-, p53-/-) Cells: Sytravon; also: nearly all actives have a fitted effect of over 50% in size
Conditions: phospho-rpS6 immunofluorescence/PI, 24 h; series mostly up to 38.3 µM; activity change, negative = inhibition: at the top concentration
Source text: NIH Molecular Libraries Probe Production Centers Network [MLPCN] NIH Chemical Genomics Center [NCGC] MLPCN Grant: NS059428-01 Assay Submitter (PI): Blenis, John; Hoffman, Greg; Harvard University NCGC Assay Overview: The mammalian target of rapamycin (mTOR) is an intracellular serine/threonine kinase Aberrant regulation of mTOR signaling plays a causative role in a number of human diseases, including cancer, benign tumors such as lymphangioleiomyomatosis (LAM) and Tuberous Sclerosis Complex (TSC), and metabolic diseases such as diabetes and obesity. This project aims to identify inhibitors of ribosomal protein S6 (rpS6) phosphorylation. The phosphorylation of rpS6 is a key event downstream of mTOR activation. The assay uses a phospho-specific antibody of phospho-rpS6 to detect inhibitors of mTOR activation. Mutations in the Tsc1 and Tsc2 genes are the underlying genetic lesions responsible for TSC, causing constitutive activation of the mTORC1 pathway and leading to profound effects on cell metabolism. Aberrant metabolism in cancer has recently received significant attention as a target to develop therapeutic agents in the treatment of cancer.1 As Tsc2-/- cells have lost the ability to respond to energy and growth factor deprivation, these cells are unable to properly down regulate cellular biosynthetic processes in response to metabolic stress, and are thus extremely sensitive to glucose deprivation-induced death.2 A central goal of this project is to explore the unique cell survival and metabolic properties of cells with Tsc1 or Tsc2 by screening for compounds that selectively target the Tsc2-/- MEFs by screening both Tsc2-/- and WT MEF cell lines. We hope to better understand these aspects of TSC physiology in order to exploit them for therapeutic benefit.
NCGC Acumen Assay Protocol Summary: For quantitative high throughput analysis of mTORC1 signaling, we developed a cell-based assay for immuno-fluorescence based detection of rpS6 phosphorylation on the Acumen Explorer that will be used a platform for the primary small molecule screen. Mouse embryonic fibroblasts (MEFs) are cultured in 1536-well plates using DMEM + 10% FBS. Twenty-four hrs after plating, test compounds (solubilized in DMSO) are delivered and incubated with the cells for 24 hrs at 37 degree Celsius. Following the incubation, media with compound is aspirated and the cells are fixed in 4% paraformaldehyde (PFA) containing PBS + 0.2% TX-100. Next, PFA is aspirated, cells are washed two times with PBS plus 0.2% TX-100 and the cells are blocked for 1 hr at room temperature (blocking buffer: LiCOR Blocking Buffer plus 0.2% TX-100). […] Cells are washed two times with PBS plus 0.2% TX-100, and stained with 10 uM propidium iodide (PI) for 20-25 minutes for cell number measurement (1:500 dilution of Hoescht staining is also added for IN Cell imaging). The plates are scanned on the Acumen Explorer laser scanning instrument (TTP Labtech) using the 488nm laser for simultaneous excitation of the Alexa-488 and PI. […] The normalized phospho-S6 staining is calculated as the ratio of the integrated Alexa 488 intensity divided by the integrated PI intensity for the single concentration rapamycin control (7.5 nM) and DMSO columns. […] Inhibition of the pathway is defined based on the normalized phospho-S6 intensity in rapamycin treated cells. Active cells are defined as those with a normalized phospho-S6 staining above this threshold, and each treatment is reported as the % positive cells in the well, where thresholds are defined by selecting wells with the highest and lowest signal and differentiating between the % non-active and % active populations. In addition to the pathway specific phospho-S6 endpoint, the number of PI stained cells from the Acumen is recorded as a measure of cell viability. The primary screen was performed with a MEF cell line in a defined genetic background, Tsc2-/-, p53-/- cell line stably transfected with an empty vector control (Tsc2-/- MEF).
With `CCOC(=O)c1c(C)[nH]c(CCC(=O)NCCCN2CCN(c3cc(C)ccc3C)CC2)c1C` the Potency was 13.1 µM (active). With `CCSc1ncc(Cl)c(C(=O)Nc2cc(C)ccc2C)n1` the “activity change, negative = inhibition” value was 5.83%. With `O=C(CSc1oc(-c2ccc(F)cc2)nc1S(=O)(=O)c1ccc(Br)cc1)NC1CCCCC1` the “activity change, negative = inhibition” value was 4.26%. With `CCOC(=O)C1CCN(C(=O)CSc2c3c(nc4ccc(Cl)cc24)CCCC3)CC1` the Potency was 18.5 µM (active). In the case of `CCCN1C(=O)C(O)(CC(=O)c2ccc(CC)cc2)c2cc(Br)ccc21` (stereo not drawn), the Potency is reported as 4.65 µM (active). With `CC(C)(C)c1ccc(OCC(=O)N2CCC(c3nc4ccccc4s3)CC2)cc1` the “activity change, negative = inhibition” value was -9.26%. With `CCOC(=O)c1ccc(NC(=O)c2nc(SCc3ccc(F)cc3)ncc2Cl)cc1` the “activity change, negative = inhibition” value was -6.5%. In the case of `Cc1ccc(S(=O)(=O)c2cn(Cc3ccccc3)c3cc(N4CCCC4)c(F)cc3c2=O)c(C)c1`, the “activity change, negative = inhibition” value is reported as -7.49%. In the case of `Cc1ccc(CNC(=O)CSc2c3c(nc4cc(Cl)ccc24)CCCC3)cc1`, the “activity change, negative = inhibition” value is reported as -6.2%. In the case of `Cc1ccc2nc(/C(C#N)=C/c3ccc(-c4ccc(C(=O)OC(C)C)cc4)o3)[nH]c2c1`, the “activity change, negative = inhibition” value is reported as -18.9%. For `Cc1ccc(Cn2c(=O)n(-c3ccc(C)cc3)c(=O)c3c2c2cc(C)ccc2n3C)cc1`, the “activity change, negative = inhibition” value was -1.48%. In the case of `CCn1c(=O)c2cc(C(=O)NCCc3ccc(Cl)cc3)sc2c2ccccc21`, the “activity change, negative = inhibition” value is reported as 1.55%. With `COc1ccc(NC(=O)c2ccc3nc(C(C)C)oc3c2)cc1OC` the “activity change, negative = inhibition” value was -14.4%. With `O=C(Cc1ccc(Cl)cc1)Nc1ccc2nn(-c3ccc(Cl)cc3)nc2c1` the “activity change, negative = inhibition” value was -7.33%. With `Cn1nnnc1SCCCNCc1ccc(Cl)cc1` the “activity change, negative = inhibition” value was -9.59%. With `N#C/C(=C\c1ccccc1F)c1nc2ccccc2c(=O)[nH]1` the “activity change, negative = inhibition” value was 7.42%. For `Cc1ccc(C)c(N2CCN(CCCNC(=O)Nc3ccc(Cl)cc3)CC2)c1`, the Potency was 18.5 µM (active). For `Cc1ccc(Cn2c(C)c3cnn(CC(=O)NCc4ccccc4)c(=O)c3c2C)cc1`, the “activity change, negative = inhibition” value was -12.7%. For `COc1ccccc1-c1noc(CSc2nnc(-c3ccccc3)n2-c2ccc(C)c(C)c2)n1`, the “activity change, negative = inhibition” value was -10.2%. With `COc1cccc(Nc2nc3ccccc3c3nncn23)c1` the “activity change, negative = inhibition” value was -4.37%. In the case of `CCCn1ccc2c(OCC(=O)NCc3ccc(F)cc3)cccc2c1=O`, the “activity change, negative = inhibition” value is reported as -1.85%. In the case of `Cc1ccc(NC(=O)c2cc3cc(C)ccc3n2C)cc1`, the “activity change, negative = inhibition” value is reported as -1.67%. In the case of `O=C(/C=C/c1cn(CC(O)CN2CCc3ccccc32)c2ccccc12)c1ccc(Br)cc1` (stereo not drawn), the “activity change, negative = inhibition” value is reported as -17.5%. In the case of `Cn1c(=O)oc2cc(S(=O)(=O)CCC(=O)NCCc3ccc(Cl)cc3)ccc21`, the “activity change, negative = inhibition” value is reported as -10.6%. With `COc1ccc(N2CCN(c3cc(C)nc4nncn34)CC2)cc1` the “activity change, negative = inhibition” value was -1.3%. With `Cc1ccc(-c2nnc(Nc3cccc(Br)c3)c3ccccc23)cc1S(=O)(=O)NCC1CCCO1` (stereo not drawn) the “activity change, negative = inhibition” value was -0.426%. With `CCOc1ccc(N2CC(C)Cn3c2nc2c3c(=O)n(Cc3c(F)cccc3Cl)c(=O)n2C)cc1` (stereo not drawn) the “activity change, negative = inhibition” value was -8.65%. For `CCOc1ccc(CNC(=O)c2ccc(CS(=O)c3ccccc3)o2)cc1` (stereo not drawn), the “activity change, negative = inhibition” value was 3.66%. With `CCOc1ccc(-n2nc3ccc(NC(=O)c4ccc(OC)c(Cl)c4)cc3n2)cc1` the “activity change, negative = inhibition” value was 2.46%. For `CCc1cccc(C)c1Nc1c(-c2ccc(N(C)C)cc2)nc2ncccn12`, the Potency was 13.1 µM (active). With `COc1cc(Nc2nc(-c3ccc(OC)c(OC)c3)nc3ccccc23)cc(OC)c1` the Potency was 16.5 µM (active). With `COc1ccccc1NC(=O)CCC(=O)N1CC(C)Oc2ccc(C)cc21` (stereo not drawn) the “activity change, negative = inhibition” value was -7.46%. In the case of `CCOC(=O)c1ccc(NC(=O)c2c(NCc3cccs3)sc3c2CCCC3)cc1`, the “activity change, negative = inhibition” value is reported as -12.1%. For `CC1CCCCN1CCCNC(=O)Cn1ncc2c([nH]c3ccccc32)c1=O` (stereo not drawn), the “activity change, negative = inhibition” value was -1.23%. With `Cc1nn2c(=O)cc(COC(=O)c3cccc(NC(=O)COc4ccccc4Cl)c3)nc2s1` the “activity change, negative = inhibition” value was 0%. With `COC(=O)c1cc(NC(=O)c2cnc(SC)nc2-c2ccccc2)cc(C(=O)OC)c1` the “activity change, negative = inhibition” value was -1.13%. In the case of `CCCCS(=O)(=O)c1oc(-c2cccs2)nc1S(=O)(=O)c1ccccc1`, the Potency is reported as 0.414 µM (active). With `Cc1cccc(CNC(=O)c2cnc3sc(N4CCCCC4)nn3c2=O)c1` the “activity change, negative = inhibition” value was 8.89%. With `COc1cc(C(=O)Nc2ccc(OCc3cc(=O)n4cc(C)sc4n3)cc2)cc(OC)c1OC` the “activity change, negative = inhibition” value was -6.16%. For `COc1ccc(NC(=O)c2cnc(Nc3ccc(C)c(Cl)c3)c3ccccc23)cc1OC`, the “activity change, negative = inhibition” value was 0.723%. For `CCOc1cccc(CC(=O)N2CCc3c([nH]c4ccccc34)C2c2ccc(OC)cc2)c1OCC` (stereo not drawn), the “activity change, negative = inhibition” value was 9.34%. In the case of `CCCCSc1ncnc2c1sc1nc(N3CCOCC3)c3c(c12)CCCC3`, the “activity change, negative = inhibition” value is reported as 6.37%. With `O=C(CCOc1ccccc1)N(Cc1cccnc1)c1nc2ccc(Cl)cc2s1` the “activity change, negative = inhibition” value was -0.351%. For `COc1ccc(N2C(=O)CSC23C(=O)N(Cc2cccc(F)c2)c2ccccc23)cc1Cl` (stereo not drawn), the “activity change, negative = inhibition” value was -3.26%. For `Cn1nnnc1SCCNCc1ccc(Cl)c(Cl)c1`, the “activity change, negative = inhibition” value was -5.71%. In the case of `CCC(C)NC(=O)Cn1c(=O)n(-c2ccc(Cl)cc2)c(=O)c2c3c(sc21)CCCC3` (stereo not drawn), the “activity change, negative = inhibition” value is reported as 7.38%. With `CCOC(=O)c1nc(Nc2ccc(C(=O)OC)cc2)c2ccccc2n1` the “activity change, negative = inhibition” value was -14.8%. For `O=C(Nc1ccccc1Cl)N1CCC(CN2CCCCC2)CC1`, the “activity change, negative = inhibition” value was -6.23%.
